Experimental data taken from ChEMBL document CHEMBL4513216, “Probing the Open Global Health Chemical Diversity Library for Multistage-Active Starting Points for Next-Generation Antimalarials” (ACS Infect Dis, 2020).
The whole screen tested about 69,000 compounds, of which about 8,600 (12%) showed an effect of 50% or more. The sample as a whole holds a higher share of strong results than the screen did.

tested on: Plasmodium berghei; assay: Screen against P. berghei liver stage (PbLuc), transformed with Luciferase, at 10uM; assay type: functional, HepG2; conditions: tested at 10 uM

Structure (SMILES)	INHIBITION
Cc1cccc(C)c1NC(=O)CC(CN1CCN(C)CC1)C(=O)O (centres undefined)	5.21%
O=c1n(CCNCc2cccc3ccccc23)nc2ccccn12	28.8%
CCSc1nnc(CCNC(=O)OC(C)(C)C)o1	-17.3%
CC1CN(CC(=O)Nc2cccnc2)CCN1c1nccs1 (centres undefined)	52.7%
O=C1CCN(C(=O)NCCc2c[nH]c3ccc(Cl)cc23)CCN1	1.56%
CCN1CCN(C(=O)c2ccc3c(c2)NC(=O)CN3)[C@H]2CS(=O)(=O)C[C@H]21	73%
COc1ccc(C(C)NC(=O)Cn2ccc(=O)n(C)c2=O)cc1F (centres undefined)	-29.8%
COC(=O)NCC(=O)NC1(C)CCc2ccccc2C1 (centres undefined)	7.3%
CC(C)n1c(=O)c2ccccc2n(CCN2CCCCC2)c1=O	3.19%
CCOCCCC(=O)N1CCCC1c1nc(-c2ccccc2F)c[nH]1 (centres undefined)	29.5%
Cc1cc(NC(=O)CN2CCn3c(nnc3C(C)C)C2)on1	-0.219%
Cc1c(C2CC2)n[nH]c1NC(=O)C1CCCN(C(=O)NCC(C)C)C1 (centres undefined)	35.7%
O=C(CCN1CCCC1c1cccc2c1OCCO2)N1CCOCC1 (centres undefined)	57.7%
CCc1nnc(CN2CCC(N3CCN(CC)C3=O)CC2)o1	-27.8%
CCS(=O)(=O)N(C)CCCNC(=O)c1cc(Cl)cc2cccnc12	37.9%
O=C(O)CCc1cc2n(n1)CCN(Cc1cnc(N3CCCC3)nc1)C2	7.43%
CN(C)CC1CCCCN1C(=O)c1ccc(N2CCOCC2)cc1 (centres undefined)	23.4%
Cc1ccc(CN(Cc2ccccn2)C2CC(C)(C)NC(C)(C)C2)s1	37%
Cc1nc(-c2ccccc2C)n(CC(=O)NC2CCCC2)n1	7.27%
CS(=O)(=O)NC1CCCN(C(=O)COCc2ccccc2)C1 (centres undefined)	-75.98%
CCc1ccc(CNC[C@H]2C[C@@H](CO)N(C)[C@H]2c2ccccc2F)o1	-3.96%
CC(CNC(=O)c1cnccn1)Oc1ccc(F)cc1 (centres undefined)	69.9%

Structure (SMILES)	INHIBITION
O=S(=O)(Cc1ccccc1Cl)CC(O)CO (centres undefined)	27%
N#Cc1ccc(N2CCC3(CC2)COCCN3Cc2cccnc2)cc1	-6.46%
CCN(CC)CC1CCN(C(=O)CCn2cccn2)CC1	17.15%
COCCN(Cc1ccccc1Cl)c1nc(CCN)nc2ccccc12	47.3%
O=S(=O)(NCC1COCc2c(-c3ccncc3)nnn2C1)C1CC1 (centres undefined)	18.3%
Cc1cncc(C2CCCN(C(=O)c3cnco3)C2)n1 (centres undefined)	39.7%
Cc1c(C(C)N)cnn1-c1cccc2ccccc12 (centres undefined)	7.24%
Cc1cnn(CC2CCCCN2Cc2cc(C)no2)c1 (centres undefined)	4.245%
Cc1ccc(OC2(C(=O)O)CCN(C(=O)CCc3ccco3)CC2)cn1	34.4%
Cc1cnn(CCNc2cnc3ccccc3n2)c1	-68.3%
Cc1nc(CN2CCCC2c2[nH]ncc2C(=O)N(C)C)cs1 (centres undefined)	8.53%
O=C(NCC(F)F)c1cnc(C2CCCN2)cn1 (centres undefined)	61.05%
CCCN(C)C(=O)c1cc(S(=O)(=O)NCC)ccc1C	16.6%
COCCC(Cc1cccc(Br)c1)C(=O)O (centres undefined)	9%
Cc1oc(-c2cccs2)nc1C(=O)N1CCCC1Cn1cccn1 (centres undefined)	36.1%
CC(CNC(=O)c1ccc(Cl)cc1F)N1CCCC1 (centres undefined)	51.4%
CNCc1ccc(Oc2cncc(C)n2)cc1	-1.84%
Cc1nn(C)c(C)c1C(=O)N1CCOCC1CC(=O)c1ccco1 (centres undefined)	17.4%
CCn1nnc2c1C(COC)CN(Cc1cccs1)C2 (centres undefined)	-0.113%
Cc1cc(-n2c(C)cn(CN(C)C3CCS(=O)(=O)C3)c2=O)no1 (centres undefined)	38.8%
Cc1ccc(C(=O)N2CCC3(CC2)CN(c2ccccn2)CCO3)cc1	49.7%
Cc1noc([C@]23COC[C@H]2CN(C(=O)COC2CCCC2)C3)n1	-5.89%

Structure (SMILES)	INHIBITION
O=C(NCCC1CCCCO1)c1cc(COc2ccccc2F)[nH]n1 (centres undefined)	25.4%
Cc1nc(CC(=O)N2CCN(CCOc3ccccc3)CC2)cs1	21.8%
C=C(C)COc1ccc(C(=O)NCC2CC(CC)=NO2)cc1 (centres undefined)	6.26%
Cc1ccc(N(CCC#N)C(=O)CN2CCCC2c2cccs2)cc1 (centres undefined)	-3.48%
O=C(NCCc1nncn1C1CC1)c1cnn(Cc2ccccc2)c1	4.13%
Fc1ccc(CCN2CCC(c3nnc(-c4cccnc4)o3)CC2)cc1	35.3%
Cc1ccc(C(=O)NCc2cccnc2N(C)C)o1	12.35%
Cc1nc(CCNC2CCN(Cc3ccccc3)C2)sc1C (centres undefined)	40.5%
Cc1noc(C)c1CN(Cc1ccccc1)C(C)CN1CCOCC1 (centres undefined)	37.4%
Cc1nnsc1C(=O)NCc1cccnc1N(C)Cc1ccccc1	44.6%
CN(C)C(=O)N1CCN(C(=O)c2cccc(Cl)c2)CC2(CNC(=O)C2)C1 (centres undefined)	79.6%
CCNc1cc2c(nn1)CCN(C(=O)Cc1ccc(C)s1)C2	37.4%
CCn1c(C2CCCNC2)nn(Cc2ccc(C(=O)NC)o2)c1=O (centres undefined)	38.5%
CC(=O)N[C@@H]1CN(C(=O)Cc2coc3cc(C)ccc23)C[C@H]1O	-5.8%
CC(=O)N1CCN(CCNS(=O)(=O)c2c(F)cccc2F)CC1	31.6%
Cc1nc(CN2CCO[C@@H]3CN(Cc4cccs4)C[C@@H]3C2)cs1	37.3%
CN(CCn1cccn1)c1cc(C(F)(F)F)nc(-c2cccnc2)n1	3.67%
FC(F)(F)c1ccc2nc([C@H]3CCN(C4CCCCC4)C3)[nH]c2c1	73.7%
CC(=O)c1cccc(OCCCC(=O)N(C)Cc2cnn(C)c2)c1	82.2%
CNC(=O)C1CN(c2cc(C)ncn2)CCN1Cc1ccccc1 (centres undefined)	-42%
Cc1cc(=O)n2ncnc2n1CC(O)c1ccc(F)cc1F (centres undefined)	57.6%
O=C(c1ccoc1)N1CCCC2(CCC(=O)N2Cc2cccnc2)C1 (centres undefined)	42.3%

Structure (SMILES)	INHIBITION
COc1cccc(N2CCN(Cc3cccc(CCN)c3)CC2=O)c1	35.1%
CN1C(=O)CCCC12CCCN(C(=O)c1cc(F)cc(F)c1)C2 (centres undefined)	33.4%
CC(C)c1nn(C)c(N(C)C)c1CNCc1cscn1	-11%
COc1cc(CNCc2c(C(C)C)nn(C)c2N(C)C)ccn1	33.3%
Cc1ncccc1Oc1nccnc1C1CCN(C(C)C)CC1	40.9%
COc1ccccc1CN1CC[C@]2(C[C@@H](OCC(=O)N(C)C)CO2)C1	24.9%
Cc1cc2nc(CN(C)c3ccc(Cl)cc3)cc(=O)n2o1	56%
CC(CNCc1ccc2c(c1)n(C)c(=O)n2C)Oc1ccccn1 (centres undefined)	-8.51%
CCCn1ncc(CN2C[C@@H]3CCCN3C[C@@H]2CCSC)c1C	57.4%
Clc1ccc2c(c1)C=C(CNC1CCc3ncnn3C1)CO2 (centres undefined)	51.8%
CCN1CCC2(CCN(Cc3nccs3)CC2)C1=O	-28.8%
Cc1cc(C)nc(Nc2cccc(C3CCCN(CC4CC4)C3)n2)n1 (centres undefined)	47.2%
COc1ccc(C(=O)N2Cc3cc(C)ccc3OCC2CN(C)C)cc1 (centres undefined)	66.5%
CCc1cnc(N2CC[C@H]3[C@@H]2CCC(=O)N3c2cccnc2)nc1	-24.1%
COc1ccccc1NC(=O)NC1(c2noc(CN(C)C)n2)CCCC1	48.1%
CN(CC(=O)N(C)C1CCCCC1)C1CCc2ccccc21 (centres undefined)	37.2%
CCN1CCC(NC(=O)CNC(C)Cn2cccn2)CC1 (centres undefined)	88.6%
CC(O)CN1CCC(CNCc2ccccc2F)CC1 (centres undefined)	-34.365%
CCCn1nccc1NC(=O)CN1CCCC1c1cccn1C (centres undefined)	25.1%
O=C(Cc1ccccc1)N1CC[C@@H]2CNS(=O)(=O)[C@@H]2CC1	54.1%
Cc1nn(C)c(N2CCOCC2)c1CNCc1ccc(N(C)C)nc1	51.1%
COCc1ncn2c1CN(S(=O)(=O)c1cccc(OC)c1)CC2	62.4%

Structure (SMILES)	INHIBITION
COc1ccccc1C1=NOC(CC2(C(=O)NCCO)CCOCC2)C1 (centres undefined)	8.72%
O=C(CC1CCN(c2ncnc3ccccc23)CC1)N1CCCC1	53.2%
Cc1cc(CN2C[C@@H]3COC[C@H](C(=O)N4CCCCO4)[C@@H]3C2)no1	21.8%
CC(C)(C)c1n[nH]c(C2CN(CCc3cccs3)CCO2)n1 (centres undefined)	37.3%
Cc1nc(NCc2ccc(F)cc2)cc(C2CCCN2)n1 (centres undefined)	41.5%
CC(C)c1nnc2n1CCN(C(=O)c1ccc(N(C)C)nn1)C2	4.71%
COc1cccc(CN2CC[C@H](c3nnc(C)o3)C2)c1	-30%
Cc1ccoc1C1=NNC(=CN2CCCC(Cn3cncn3)C2)O1 (centres undefined)	27.1%
CCCc1[nH]n(C)c(=N)c1-c1ccc2c(c1)OCO2	27.6%
Cc1[nH]c2ccc(Cl)cc2c1CCNc1ncnc2c1CCNC2	92.5%
CCC(CC)NCC(c1ccccn1)N1CCOCC1 (centres undefined)	65.6%
CN(C)C(=O)c1cc(-c2ccc(S(C)(=O)=O)cc2)c2cnn(C)c2n1	25.9%
Cc1cnn(CC2CCCN2Cc2cc(C)no2)c1 (centres undefined)	22.265%
Cc1cnn(CC2CCCN2Cc2noc(C)n2)c1 (centres undefined)	9.14%
CN(Cc1cccc(O)c1)CC1CCCN(CCc2ccc(Cl)cc2)C1 (centres undefined)	73.5%
CCCC(=O)N1CCC(c2nn(C)c(=O)n2-c2ccccc2)CC1	28.7%
CN1C(=O)COc2ccc(C(=O)Cn3cnc4ccccc4c3=O)cc21	-35.1%
COCCN1CC(=O)c2sc(NCc3ccccc3)nc2C1	-0.371%
Cc1cccc(CNC(=O)CNc2cc(CO)ccc2Cl)c1	14.2%
O=C(c1cscn1)N1CCC(O)(Cn2ccc3ccncc32)CC1	17.1%
Cc1oncc1C(=O)N1CC[C@H]2[C@H](C[C@@H](CN(C)C)N2CC2CC2)C1	33.5%
